Results on 8 compounds are retold here after PubChem BioAssay (NCI).

Compounds without any hit were thinned out: in the full panel of roughly 83,000, 20% have a hit.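 Results are percent growth after 48 hours of single-concentration exposure. 100 means growth as in untreated cells, lower positive values show inhibition; negative values down to -100 show cell death.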 Unmarked numbers belong to inactive results. The source made the active and inactive calls. How the source made its calls: active means growth percent below 10; inactive means the rest.

Common to all, as to assay: NCI-60 one-dose screen, 48 h (100 = growth as untreated, 0 = no growth, -100 = all killed)
Common to all, as to conditions: 10 µM unless noted

The subject of experiment [1] is SR leukemia.
For experiment [2], the system named is RPMI-8226 leukemia.
Experiment [3] has as its system OVCAR-8 ovarian.
Experiment [4] deals with OVCAR-5 ovarian.
Experiment [5] concerns OVCAR-4 ovarian.
The subject of experiment [6] is SK-OV-3 ovarian.
For experiment [7], the system named is IGROV1 ovarian.
Experiment [8] has as its system OVCAR-3 ovarian.
For experiment [9], the system named is NCI/ADR-RES ovarian.
Experiment [10] has as its system T-47D breast.
Experiment [11] relates to BT-549 breast.
In experiment [12] the test system is MDA-MB-435 melanoma.
Experiment [13] deals with MCF7 breast.
Experiment [14] deals with HCT-116 colon.
Experiment [15] deals with HCC-2998 colon.
In experiment [16] the test system is KM12 colon.
In experiment [17] the test system is MDA-MB-468 breast.
Experiment [18] relates to SW-620 colon.

Take `O=C(/C=C/c1ccc(-c2ccccc2)cc1)c1nc2ccccc2n1Cc1ccc(Br)cc1`: the growth in [1] was 2.11% (active); in experiment [2], 14.1%; in [3], 43.9%; in [4], 74.7%; in [5], 50%; in experiment [6], 85.3%. For the same compound, the growth was 63.6% in experiment [7]; 45% in [8]; 47.1% in experiment [9]; 7.98% (active) in [10]; 41.7% in experiment [11]; 61.9% in experiment [12]. For the same compound, the growth was 21.3% in experiment [13]; 24% in experiment [14]; 62.6% in experiment [15]; 74.3% in experiment [16]; 49.6% in experiment [17].

With `C=Cn1cc(C(=O)O)c(=O)c2cc(F)c(N3CCN(c4nccc(-c5nccs5)n4)CC3)cc21`, the growth in [1] was -35.2% (active); in [2], -24% (active); in experiment [3], 7.65% (active); in experiment [4], -25.6% (active); in [5] it was 10.7%; in [6], -35.8% (active). Also, the growth was -30.3% (active) in experiment [7]; -4.52% (active) in experiment [8]; -39.5% (active) in [9]; -1.23% (active) in [10]; -49.1% (active) in experiment [11]; -38% (active) in [12]. The growth in experiment [13] was 0.211% (active); in experiment [14] it was -33.8% (active); in experiment [15], -62.1% (active); in experiment [16], -15% (active); in [17], -61.9% (active).

Regarding `CC1(C)CC[C@]2(C(=O)O)CC[C@]3(C)C(=CCC4[C@@]5(C)C[C@@H](O)[C@@H]6OC(c7ccco7)OC[C@@]6(C)C5CC[C@]43C)C2C1` (some centres not stated), the growth in [1] is 18.2%; in experiment [2], 15%; in [3], 26.9%; in [4] it was 65.4%; in experiment [5] it was 47.9%; in experiment [6], 75.6%. The growth in experiment [7] is 31.6%; in [8], 20.5%; in [9], 35.6%; in [10], 46.4%; in [11], 13.9%; in experiment [12], 12.2%. For the same compound, the growth is 23.6% in [18]; 21% in experiment [13]; 11.8% in [14]; 34% in experiment [15]; 17.3% in [16]; 8.23% (active) in experiment [17].

For `COc1ccc(C2(SCCNCc3cc(N(C)C)ccn3)c3ccccc3C=Cc3ccccc32)cc1`, the growth in [1] is -28.5% (active); in experiment [2] it was -22.8% (active); in experiment [3] it was 9.18% (active); in [4], 9.62% (active); in experiment [5], 43.7%; in [6] it was 36.5%. Further, the growth in [7] was 40.8%; in experiment [8], 14.6%; in experiment [9], -47.9% (active); in experiment [10], 32.4%; in experiment [11] it was 6.65% (active); in [12], -33% (active). Also, the growth in [18] is 4.94% (active); in [13], -5.08% (active); in experiment [14], 3.35% (active); in experiment [15], -30.1% (active); in [16], 13.9%; in [17], -46.9% (active).

For the compound `CC(C)c1ccc2c(N)c(C(=O)Nc3ccc(C(F)(F)F)cn3)sc2n1`, the growth in experiment [1] is 41.9%; in experiment [2], 37.9%; in experiment [3], 63.8%; in [4], 89.9%; in experiment [5], 32.4%; in experiment [6], 83.9%. The growth was 81.2% in experiment [7]; 83% in experiment [8]; 25% in experiment [9]; 23.2% in [10]; 42.1% in experiment [11]; 54.8% in experiment [12]. Moreover, the growth in experiment [13] was 36.9%; in experiment [14] it was 47.3%; in experiment [15], 96.1%; in experiment [16], 57%; in experiment [17], 14.8%.

`N#Cc1c(-c2ccc(Cl)cc2)nc2n[nH]c(-c3ccc(Cl)cc3)c2c1-c1cccs1`: the growth is 25.6% in experiment [1]; 17.7% in [2]; 66.7% in [3]; 75.8% in experiment [4]; 42.3% in [5]; 54.2% in experiment [6]. The growth was 62% in experiment [7]; 63.5% in experiment [8]; 61.1% in experiment [9]; 6.48% (active) in [10]; 55.4% in [11]; 60.5% in experiment [12]. In addition, the growth in experiment [13] is 44.7%; in [14] it was 35.4%; in experiment [15] it was 69.3%; in [16], 42%; in experiment [17], 50.8%.

Regarding `CC1=C(C(=O)c2ccccc2)C(c2cccc3ccccc23)n2c(nc3ccccc32)N1` (configuration not stated), the growth was 43.7% in experiment [1]; 83.9% in experiment [2]; 38.3% in experiment [3]; 68.4% in experiment [4]; 75.6% in experiment [5]; 57.4% in experiment [6]. The growth in experiment [7] is 86.5%; in [8], 59%; in [9], 43.3%; in experiment [10], 89.9%; in experiment [11], 61.1%; in [12] it was 72.6%. The growth in [13] was 38.1%; in experiment [14] it was 31.7%; in experiment [15], 95.5%; in experiment [16] it was 90.6%; in [17], -12.7% (active).

For the compound `O=C(O)c1cccc(-c2ccc(/C=N/NC(=O)c3[nH]c4ccc(Br)cc4c3-c3ccccc3)o2)c1`, the growth in experiment [1] is 21.1%; in experiment [2], 96.5%; in experiment [3] it was 66.4%; in experiment [4] it was 107%; in experiment [5], 73%; in experiment [6], 110%. Also, the growth in experiment [7] was 85%; in experiment [8], 17.1%; in [9], 73.7%; in experiment [10], 55.3%; in experiment [11] it was 34.7%; in [12], 43.9%. The growth is 53.1% in experiment [13], 66.2% in experiment [14], 84.8% in [15] and 79.3% in [16].
